Where “and” joins values, the source holds several entries; their conditions need not be identical. Identical values can stand only once. Calls of active or inactive are those of the source. Unless noted, the rule behind the calls is not given here.
Columns and labels:
[1] = test system: Wnt5a (protein binding on small-molecule microarray); assay: small molecules binding Wnt5a protein – biophysical, small-molecule microarray, 635/667 nm fluorescence, primary screen (AID 1142); conditions: 635 nm fluorescence, higher = more signal;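 note: fluorescence read at 667 nm with signal to noise per printed feature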
[2] = ATP-based viability of Huh7 replicon cells – cell-based, CellTiter-Glo luminescence, basal, 48 h, cytotoxicity control for HCV replication inhibitor project, primary screen (AID 1143); conditions: higher = more signal, called active from +8 up or from −8 down;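 note: Huh7 hepatoma cells carrying a hepatitis C replication reporter with no stimulus; test concentration not given here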
[3] = Pseudomonas biofilm growth suppression – PAO1 strain, BacTiter-Glo luminescence, LB-PBS, primary screen (AID 1144); conditions: P. aeruginosa PAO1 biofilm, 12 h, higher = more signal
[4] = basal CRE-LacZ reporter activity in PC12 – cell-based, unstimulated, primary screen (AID 1145); conditions: no forskolin, luminescence, 4.5 h, higher = more signal, called active from +8 up or from −8 down
[5] = forskolin-driven CRE-LacZ activity in PC12 – cell-based, CRE-LacZ reporter, forskolin-stimulated, primary screen (AID 1146); conditions: luminescence, 4.5 h, higher = more signal, called active from +8 up or from −8 down;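 note: PC12 cells with 6xCRE LacZ reporter stimulated by forskolin 10 µM; beta-galactosidase reporter signal reflecting CREB driven transcription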
[6] = target: Streptavidin (Streptomyces avidinii) (UniProt P22629); assay: compounds binding control protein streptavidin – biophysical, small-molecule microarray, 635/667 nm fluorescence, artefact control for SMM compound annotation, primary screen (AID 1147); conditions: higher = more signal;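 note: signal reflects streptavidin binding to arrayed compounds as a control protein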
Sequence of Streptavidin (Streptomyces avidinii) (P22629 whole entry, looked up): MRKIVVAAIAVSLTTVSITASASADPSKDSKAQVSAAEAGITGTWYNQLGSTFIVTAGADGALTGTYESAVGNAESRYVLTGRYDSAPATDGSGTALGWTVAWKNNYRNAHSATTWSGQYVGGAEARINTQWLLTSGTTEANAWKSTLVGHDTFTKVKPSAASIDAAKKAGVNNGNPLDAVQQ

[7] = probe aInhba binding on compound microarray – biochemical, small-molecule microarray, 635/667 nm fluorescence, primary screen (AID 1148); conditions: higher = more signal;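 note: score merges 667nm spot fluorescence with signal-to-noise for antibody binding to printed compounds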
Torsin-1A (Homo sapiens) [8] = target: Torsin-1A (Homo sapiens) (UniProt O14656); assay: TOR1A wild-type binding on microarray – cell lysate, small-molecule microarray, lysate, 635/667 nm, primary screen (AID 1149); conditions: COS7 hTOR1A-WT lysate, 635 nm fluorescence, higher = more signal
Sequence of Torsin-1A (Homo sapiens) (O14656 whole entry, looked up): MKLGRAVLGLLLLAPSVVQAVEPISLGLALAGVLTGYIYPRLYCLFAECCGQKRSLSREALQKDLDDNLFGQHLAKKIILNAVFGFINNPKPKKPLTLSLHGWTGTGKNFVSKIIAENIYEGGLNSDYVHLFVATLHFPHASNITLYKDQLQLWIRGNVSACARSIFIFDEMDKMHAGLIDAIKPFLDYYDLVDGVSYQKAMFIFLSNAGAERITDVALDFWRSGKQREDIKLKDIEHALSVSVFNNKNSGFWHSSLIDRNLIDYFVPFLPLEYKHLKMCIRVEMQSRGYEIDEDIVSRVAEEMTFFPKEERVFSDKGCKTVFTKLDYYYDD

Torsin-1A (Homo sapiens) [9] = target: Torsin-1A (Homo sapiens) (UniProt O14656); assay: torsin A mutant lysate binding on microarrays – cell lysate, small-molecule microarray, COS7 lysate, 635/667 nm fluorescence, primary screen (AID 1150); conditions: COS7 hTOR1A mutant lysate, 635 nm fluorescence, higher = more signal;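 note: score pools 667 nm emission and signal to noise measuring lysate protein binding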
[10] = test system: Sonic hedgehog protein (Shh); assay: Sonic hedgehog microarray binding compounds – biochemical, small-molecule microarray, 635/667 nm fluorescence, primary screen (AID 1151); conditions: 635 nm fluorescence, higher = more signal;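 note: Shh protein binding to compounds spotted on small-molecule microarray slides; score combines spot fluorescence intensity with signal-to-noise across triplicate slides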
[11] = optical density shifts of acrAB sulA E. coli – strain DRC41, OD650, 48 h, E. coli filamentation inducer project, primary screen (AID 1152); conditions: higher = more signal, called active from +8 up or from −8 down;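 note: E. coli MC1000 strain DRC41 lacking acrAB efflux pump and sulA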
[12] = probe aLefty1 binding on compound microarray – biochemical, small-molecule microarray, 635/667 nm fluorescence, primary screen (AID 1153); conditions: higher = more signal;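 note: score merges spot fluorescence with signal-to-noise ratio from the scanned slide images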
[13] = plasmodial surface anion channel blockers, osmotic lysis – cell-based, P. falciparum Indochina, OD700, 1 h, primary screen (AID 1154); conditions: P. falciparum Indochina infected RBC osmotic lysis, higher = more signal, called active from +8 up or from −8 down
[14] = plasmodial surface anion channel blockers, osmotic lysis – cell-based, P. falciparum Indochina, OD700, 2 h, primary screen (AID 1155);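 note: lysis reports solute entry through the parasite surface anion channel PSAC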; conditions: P. falciparum Indochina infected erythrocytes, higher = more signal, called active from +8 up or from −8 down
[15] = changes in parasitized red cell lysis, either direction – P. falciparum Indochina, OD700, 3 h, PSAC antagonist project, primary screen (AID 1156); conditions: P. falciparum-infected erythrocytes, osmotic lysis, higher = more signal, called active from +8 up or from −8 down
[16] = plasmodial surface anion channel blockers, osmotic lysis – cell-based, P. falciparum Indochina, OD700, 18 h, primary screen (AID 1157); conditions: P. falciparum Indochina infected erythrocytes, osmotic lysis OD700, 18 h; higher = more signal, called active from +8 up or from −8 down
[17] = S6 kinase pathway phospho-S6 level changes – cell-based, A549, cytoblot, luminescence, serum-stimulated, primary screen (AID 1158); conditions: 5 h, higher = more signal;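 note: serum-stimulated A549 lung adenocarcinoma cells; signal is phosphorylated S6 detected by cytoblot immunostaining with HRP secondary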
[18] = target: NADPH oxidase 2 (Homo sapiens) (UniProt P04839); assay: compounds shifting NOX2 Amplex Red fluorescence – cell-based, HEK293-NOX2, PMA-stimulated, NOX inhibitor project, primary screen (AID 1159); conditions: 45 min, higher = more signal, called active from +8 up or from −8 down; note: test concentration not given here
Sequence of NADPH oxidase 2 (Homo sapiens) (P04839 whole entry, looked up): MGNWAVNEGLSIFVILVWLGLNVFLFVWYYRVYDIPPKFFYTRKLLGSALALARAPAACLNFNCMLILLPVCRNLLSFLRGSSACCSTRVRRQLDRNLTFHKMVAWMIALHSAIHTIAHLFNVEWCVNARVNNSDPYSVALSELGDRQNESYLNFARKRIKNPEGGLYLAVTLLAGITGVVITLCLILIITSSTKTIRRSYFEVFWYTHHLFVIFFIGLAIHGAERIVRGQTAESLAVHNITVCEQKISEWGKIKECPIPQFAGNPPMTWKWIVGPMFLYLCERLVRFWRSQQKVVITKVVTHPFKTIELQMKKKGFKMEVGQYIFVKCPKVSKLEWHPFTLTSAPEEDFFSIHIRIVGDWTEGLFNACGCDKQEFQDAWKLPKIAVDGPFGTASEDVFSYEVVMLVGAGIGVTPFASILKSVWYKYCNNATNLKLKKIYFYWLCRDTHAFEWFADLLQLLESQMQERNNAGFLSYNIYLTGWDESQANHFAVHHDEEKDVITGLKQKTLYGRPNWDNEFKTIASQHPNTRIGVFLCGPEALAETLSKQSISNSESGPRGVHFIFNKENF

[19] = target: NADPH oxidase 4 (Homo sapiens) (UniProt Q9NPH5); assay: compounds shifting NOX4 Amplex Red fluorescence – cell-based, HEK293-NOX4, tetracycline-induced, NOX inhibitor project, primary screen (AID 1160); conditions: HEK293-NOX4, Amplex Red H2O2 fluorescence, 45 min; higher = more signal, called active from +8 up or from −8 down
Sequence of NADPH oxidase 4 (Homo sapiens) (Q9NPH5 whole entry, looked up): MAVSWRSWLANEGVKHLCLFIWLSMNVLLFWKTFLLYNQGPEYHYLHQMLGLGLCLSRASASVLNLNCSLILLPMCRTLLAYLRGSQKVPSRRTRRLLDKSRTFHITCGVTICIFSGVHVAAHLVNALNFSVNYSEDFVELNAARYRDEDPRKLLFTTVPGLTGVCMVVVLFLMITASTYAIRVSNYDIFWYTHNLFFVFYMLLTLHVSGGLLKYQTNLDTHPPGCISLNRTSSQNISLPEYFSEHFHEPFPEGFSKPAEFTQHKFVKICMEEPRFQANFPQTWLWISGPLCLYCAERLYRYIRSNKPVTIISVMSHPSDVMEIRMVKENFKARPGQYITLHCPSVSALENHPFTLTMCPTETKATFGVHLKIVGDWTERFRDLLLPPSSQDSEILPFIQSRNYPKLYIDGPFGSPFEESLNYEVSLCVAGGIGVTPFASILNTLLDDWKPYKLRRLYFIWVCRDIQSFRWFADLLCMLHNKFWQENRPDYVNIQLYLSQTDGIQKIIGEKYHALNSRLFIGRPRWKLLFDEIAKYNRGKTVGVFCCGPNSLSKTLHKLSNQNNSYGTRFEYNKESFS

[20] = target: NADPH oxidase 5 (Homo sapiens) (UniProt Q96PH1); assay: compounds shifting NOX5 Amplex Red fluorescence – cell-based, HEK293-NOX5, NOX inhibitor project, primary screen (AID 1161); conditions: HEK293-NOX5, ionomycin, 45 min, higher = more signal
Sequence of NADPH oxidase 5 (Homo sapiens) (Q96PH1 whole entry, looked up): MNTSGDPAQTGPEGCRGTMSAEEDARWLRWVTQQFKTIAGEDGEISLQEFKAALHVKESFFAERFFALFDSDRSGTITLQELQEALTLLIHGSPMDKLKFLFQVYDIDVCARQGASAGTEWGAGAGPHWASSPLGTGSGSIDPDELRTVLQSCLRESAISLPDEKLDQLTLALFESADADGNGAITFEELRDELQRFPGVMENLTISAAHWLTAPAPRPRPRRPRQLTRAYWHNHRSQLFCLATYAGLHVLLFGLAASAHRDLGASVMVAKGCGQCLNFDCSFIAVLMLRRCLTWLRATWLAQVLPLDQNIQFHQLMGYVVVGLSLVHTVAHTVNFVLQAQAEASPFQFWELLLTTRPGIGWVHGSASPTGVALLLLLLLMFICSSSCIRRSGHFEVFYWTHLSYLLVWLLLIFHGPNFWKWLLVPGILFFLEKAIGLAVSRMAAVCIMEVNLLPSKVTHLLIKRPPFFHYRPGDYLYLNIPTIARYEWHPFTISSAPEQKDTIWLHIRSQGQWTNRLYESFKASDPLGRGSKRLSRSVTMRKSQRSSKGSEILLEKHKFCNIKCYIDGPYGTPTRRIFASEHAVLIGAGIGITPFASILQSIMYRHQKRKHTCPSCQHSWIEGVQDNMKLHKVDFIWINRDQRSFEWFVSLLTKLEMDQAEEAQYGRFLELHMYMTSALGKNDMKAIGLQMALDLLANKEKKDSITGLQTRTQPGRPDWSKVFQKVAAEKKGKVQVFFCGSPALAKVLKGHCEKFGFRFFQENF

SMILES | composite z-score [1] | z-score [2] | z-score [3] | z-score [4] | z-score [5] | composite z-score [6] | composite z-score [7] | composite z-score (Torsin-1A (Homo sapiens) [8]) | composite z-score (Torsin-1A (Homo sapiens) [9]) | composite z-score [10] | z-score [11] | composite z-score [12] | z-score [13] | z-score [14] | z-score [15] | z-score [16] | z-score [17] | z-score [18] | z-score [19] | z-score [20]
C=C[C@@H](C)[C@@H](O)c1ccc(OCCO)cc1 | -1.29 and -1.06 | -0.295 (inactive) and -0.245 (inactive) | -0.828 (inactive) and -0.12 (inactive) | 0.105 (inactive) and 1.46 (inactive) | -0.466 (inactive) and -0.637 (inactive) | -1.1 and -0.908 | -0.312 and -0.213 | -3.3 and -3.39 | -2.66 and -2.95 | -1.39 and 0.319 | 0.155 (inactive) and 1.8 (inactive) | -0.237 and -0.102 | 1.23 (inactive) and 0.481 (inactive) | 0.568 (inactive) and -0.311 (inactive) | 0.321 (inactive) and -0.929 (inactive) | 0.281 (inactive) and -0.873 (inactive) | 0.0021 and 0.856 | -0.228 (inactive) and -0.985 (inactive) | -0.115 (inactive) and -0.247 (inactive) | -0.0389 and -0.521
C=CCN(Cc1ccccc1)C(=O)C(c1cccs1)N(C(=O)/C=C\C(=O)O)c1c(Cl)cccc1CO (stereo not given) | -0.835 and -0.796 | -0.109 (inactive) and 0.446 (inactive) | -1.78 (inactive) and 0.911 (inactive) | -1.44 (inactive) and 0.191 (inactive) | -0.418 (inactive) and -0.107 (inactive) | -1.7 and -1.08 | -0.154 and -0.176 | -2.82 and -2.49 | 0.702 and -1.72 | -0.877 and -0.78 | -0.608 (inactive) and -0.244 (inactive) | -0.855 and -0.191 | -0.152 (inactive) and -0.0214 (inactive) | 0.0805 (inactive) and 0.266 (inactive) | 0.617 (inactive) and -0.39 (inactive) | 0.306 (inactive) and 0.109 (inactive) | 0.0278 and -0.193 | -0.0842 (inactive) and 0.208 (inactive) | -0.662 (inactive) and -0.417 (inactive) | 0.0528 and 0.284
CCN1C(=O)[C@H]2[C@H]3[C@H](O)[C@H](O)CC(=NOC[C@@H](O)COCc4ccco4)[C@@H]3CC[C@H]2C1=O | 0.0867 and 0.192 | 0.343 (inactive) and 0.422 (inactive) | -1.34 (inactive) and -0.00909 (inactive) | -0.746 (inactive) and 1.6 (inactive) | 0.463 (inactive) and 0.503 (inactive) | -0.503 and -0.321 | -0.324 and -0.15 | 3.48 and 0.374 | 3.12 and 0.272 | 2.1 and 1.78 | -0.423 (inactive) and -0.268 (inactive) | -0.0877 and -0.101 | -0.0538 (inactive) and 1.03 (inactive) | -0.0403 (inactive) and 0.0127 (inactive) | -0.534 (inactive) and 1.78 (inactive) | -0.21 (inactive) and 0.464 (inactive) | 0.485 and 0.312 | -0.535 (inactive) and 0.394 (inactive) | -1.86 (inactive) and -0.599 (inactive) | -0.844 and -0.174
COC(=O)C1=C(C)N(Cc2ccccc2)C2=C(C(C)=O)[C@H](c3ccccc3)[C@@](O)(C(=O)OC)C(=O)N2[C@@H]1c1ccccc1 | 0.142 and -0.0685 | -0.912 (inactive) and -3.17 (inactive) | -1.5 (inactive) | 1.1 (inactive) and 0.916 (inactive) | -0.213 (inactive) and -0.284 (inactive) | 0.499 and -0.212 | 0.105 and -0.171 | 0.576 and -0.313 | 0.9 and -0.211 | 0.686 and 0.16 | 0.363 (inactive) and -0.426 (inactive) | -0.0908 and -0.118 | 1.65 (inactive) and 0.383 (inactive) | 0.441 (inactive) and -0.0277 (inactive) | 1.2 (inactive) and -1.16 (inactive) | 0.419 (inactive) and -0.175 (inactive) | 0.582 and 3.5 | 2.34 (inactive) and -3.45 (inactive) | 0.687 (inactive) and 0.321 (inactive) | 0.784 and 0.53
C=CCN(CCCC)C(=O)C(c1cccs1)N(C(=O)/C=C\C(=O)O)c1ccc(CCO)cc1 (stereo not given) | -0.118 and -0.341 | 0.197 (inactive) and 0.617 (inactive) | -0.568 (inactive) and 0.123 (inactive) | -0.0818 (inactive) and 0.195 (inactive) | -0.21 (inactive) and -0.185 (inactive) | -0.874 and -1.49 | -0.195 and -0.331 | -1.2 and -3.21 | -2.35 and -1.52 | -0.463 and -1.18 | 0.369 (inactive) and 0.133 (inactive) | -0.279 and -0.147 | 0.855 (inactive) and 1.03 (inactive) | -0.14 (inactive) and -0.182 (inactive) | 0.517 (inactive) and 0.0377 (inactive) | 0.0866 (inactive) and 0.233 (inactive) | 0.0768 and 0.0738 | 0.377 (inactive) and 0.12 (inactive) | -0.432 (inactive) and -0.518 (inactive) | 1.18 and -0.0206

From PubChem BioAssay
